Results taken from PubChem BioAssay (NCI).
This is part of a sample that, as a whole, favours compounds with a hit. Of some 83,000 tested, about 20% had one in any assay.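 The endpoint reported here, percent growth, reads 100 for growth as untreated, 0 for no net growth and -100 for all cells dead.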 Activity calls are given as the source filed them. How the source made its calls: active means growth percent below 10; inactive means the rest.

How the values were obtained:
Assay in all cases: NCI-60 one-dose screen, 48 h (100 = growth as untreated, 0 = no growth, -100 = all killed)
Details in all cases: 10 µM unless noted
[1] = test system: T-47D breast
[2] = test system: BT-549 breast
[3] = test system: MDA-MB-435 melanoma
[4] = test system: SW-620 colon
[5] = test system: MCF7 breast
[6] = test system: HCT-116 colon
[7] = test system: HCC-2998 colon
[8] = test system: KM12 colon

Measured: growth

COc1cc(OC)c(C(=O)/C=C/c2cccc(C#N)c2)c(OC)c1
inactive: [5] 15% | [7] 14.4%
active: [1] 4.14% | [2] -3.25% | [3] 7.3% | [4] 6.58% | [6] 2.91% | [8] 6.41%

CN(C)c1ncc(-c2ccc(C(F)(F)F)cc2)c(NC2CCCCCC2)n1
inactive: [1] 35.1% | [2] 90.3% | [3] 65.4% | [4] 58.1% | [5] 41.2% | [6] 44.1% | [7] 72.2% | [8] 54.4%

COC(=O)C(CC(=O)c1ccc(-c2ccccc2)cc1)c1ccccc1 (stereo not given)
inactive: [1] 51.9% | [2] 71.2% | [4] 26.9% | [5] 16.2% | [6] 23.5% | [7] 96.5% | [8] 55.6%
active: [3] 5.69%

Nc1c(C(=O)Nc2ccccc2)sc2nc3c(cc12)CN(Cc1ccccc1)CC3
inactive: [1] 60.9% | [2] 50.8% | [3] 52.1% | [4] 76.9% | [5] 77.9% | [6] 65.1% | [7] 79.1% | [8] 56.4%

Cc1cc(-c2ccccc2)c(C)n1Cc1ccc(Cl)cc1
inactive: [1] 50.5% | [2] 37.7% | [4] 22.7% | [5] 23.5% | [6] 15% | [7] 74.2% | [8] 27.6%
active: [3] -18.4%

CCCCCCCN(CCCCCCC)C(=N)c1ccc(OC)c2ccccc12
active: [1] -72.9% | [2] -7.55% | [3] -98.7% | [4] -89.1% | [5] -74.4% | [6] -86.7% | [7] -92.5% | [8] -84.3%

CC(=O)/C=C/c1cc2cc(Cl)ccc2[nH]c1=O
inactive: [1] 50% | [2] 65.5% | [3] 94.2% | [4] 80.4% | [5] 30.5% | [6] 48.1% | [7] 95.2% | [8] 60%

Nc1c(C(=O)Nc2ccccc2)sc2nc3c(cc12)CCCCC3
active: [3] -50.7%
inactive: [1] 42.2% | [2] 48.8% | [4] 24.2% | [5] 12.1% | [6] 11.2% | [7] 43.5% | [8] 12.2%

CCc1c(C(=O)Nc2ccc3ccccc3c2)[nH]c(C)c1C(C)=O
inactive: [1] 83.6% | [2] 112% | [3] 78.7% | [4] 99.5% | [5] 84.6% | [6] 99.5% | [7] 99.1% | [8] 84.7%

NC(CC(N)C(=O)O)C(=O)O (stereo not given)
inactive: [1] 92.9% | [2] 105% | [3] 103% | [4] 104% | [5] 98.7% | [6] 102% | [7] 99.3% | [8] 113%

COc1ccc(C(=O)c2cc(OC)c(OC)c(OC)c2)cc1/C=C/C(=O)c1ccc(OC)c(OC)c1
active: [4] 9.37% | [8] 9.37%
inactive: [1] 35.2% | [2] 36.5% | [3] 20% | [5] 17.3% | [6] 10.4% | [7] 45.9%

Cc1cc(C)c(NC(=O)c2sc3nc4c(cc3c2N)CN(Cc2ccccc2)CC4)c(C)c1
active: [3] -18.6%
inactive: [1] 27.4% | [2] 52.2% | [4] 23.7% | [5] 17.6% | [6] 22.6% | [7] 62.3% | [8] 19.4%

NC(=O)NC(=O)/C=C/C(=O)OCCCl
inactive: [1] 69% | [2] 106% | [3] 101% | [4] 102% | [5] 92.2% | [6] 104% | [7] 99.8% | [8] 110%

CCN(CC)CCCNc1nc(C)cc(Nc2ccc3nc(C)cc(N)c3c2)n1
inactive: [1] 92.2% | [2] 84.9% | [3] 103% | [4] 117% | [5] 92.8% | [6] 93% | [7] 97.6% | [8] 101%

CCN(CC)CCC(=O)c1cccc2ccccc12
inactive: [1] 85.1% | [2] 110% | [3] 108% | [4] 104% | [5] 63.9% | [6] 109% | [7] 97.1% | [8] 103%

COc1ccc(/C=C/C(=O)/C=C/c2cc3ccc(Cl)cc3[nH]c2=O)cc1
active: [6] -50.8%
inactive: [1] 67.3% | [2] 75.6% | [3] 81.5% | [4] 66.1% | [5] 25.2% | [7] 93.1% | [8] 72.5%

COc1ccc(-n2c(C)cc(-c3ccccc3)c2C)cc1
inactive: [1] 27.5% | [2] 47% | [3] 12.1% | [4] 41.2% | [5] 28% | [6] 21% | [7] 35.1% | [8] 37.7%

COc1ncc(-c2ccc3ncnc(Nc4cccc(Cl)c4)c3c2)cc1NS(=O)(=O)C1CC1
inactive: [3] 47.9% | [4] 51.1% | [6] 49.2% | [7] 59.9% | [8] 69.7%
active: [1] -1.98% | [2] 2.9% | [5] 7.65%

COc1ccccc1CNCCCN1C(=O)c2ccc3c4c(ccc(c24)C1=O)C(=O)N(CCCNCCCCNCCCCN)C3=O
inactive: [2] 102%
active: [1] -1.05% | [3] -59.7% | [4] 2.99% | [5] -34.9% | [6] 3.34% | [7] -4.93% | [8] 5.46%

Cc1cc(Nc2nc(C(=O)Nc3ccccc3)nc3ccccc23)n[nH]1
inactive: [1] 47% | [2] 50.6% | [3] 64.9% | [4] 77.5% | [5] 72.1% | [6] 45.6% | [7] 84.3% | [8] 28%

O=S(=O)(NCCCNc1cc(-c2cn(-c3ccccc3)nc2-c2cccc(O)c2)ccn1)c1ccc(C(F)(F)F)cc1
inactive: [1] 35.1% | [2] 42.2% | [3] 34.9% | [4] 27.4% | [5] 22% | [6] 29% | [8] 23.3%
active: [7] -30.5%

ClC1=C(Cl)C(Cl)=C(Cl)C1=Cc1ccc(Cl)cc1Cl
active: [1] -0.12% | [2] -26.3% | [3] -52.4% | [4] -43.9% | [5] 4.25% | [6] -55.5% | [7] -89.7% | [8] -78.9%

CCC#CC[C@H]1C/C=C2/C(=O)C=C[C@@H]2C/C=C\CCCC(=O)O1
inactive: [1] 24.1% | [5] 18.3%
active: [2] 0.46% | [3] -0.679% | [4] 0.0835% | [6] -70.9% | [7] -67% | [8] -48.8%

Clc1nc(-c2cccnc2)nc2sc3c(c12)CCCCCC3
inactive: [1] 95.4% | [2] 99.8% | [3] 97.3% | [4] 106% | [5] 92.7% | [6] 97.1% | [7] 107% | [8] 116%

O=C(CCCn1c(=O)c2sc3ccccc3c2n2nnc(-c3ccccc3)c12)NCCc1cnc[nH]1
active: [1] 4.62% | [3] -49.9% | [4] -11.1% | [5] -47.4% | [6] -86.6% | [7] -42.6% | [8] -7.92%
inactive: [2] 32.3%

CN(C)C/C=C/C(=O)Nc1cc2c(Nc3ccc(F)c(Cl)c3F)ncnc2cc1OCCOC(F)F
inactive: [5] 20% | [7] 41.1% | [8] 44.6%
active: [1] -1.23% | [2] 5.73% | [3] 5.61% | [4] 3.09% | [6] 2.2%

CCn1cc(C(=O)O)c(=O)c2cc(F)c(N3CCN(S(=O)(=O)c4c(C)cc(C)cc4C)CC3)cc21
inactive: [1] 74.1% | [2] 73.7% | [3] 89.1% | [4] 95.1% | [5] 93.7% | [6] 79.2% | [7] 82.5% | [8] 87.2%

CCCCCc1c(C)[nH]c(/C=c2\[nH]/c(=C3/C=c4ccccc4=N3)cc2OC)c1C
active: [1] -6.71% | [2] -35.2% | [3] -53.6% | [4] -36.1% | [5] -54.5% | [6] -97.2% | [7] -11.4% | [8] -21.7%

O=C(OCCCCOC(=O)n1cnc2ccccc21)n1cnc2ccccc21
inactive: [1] 92.2% | [2] 104% | [3] 103% | [4] 106% | [5] 96.7% | [6] 102% | [7] 111% | [8] 104%

CC(=O)OC[Si](C)(C)c1ccccc1
inactive: [1] 105% | [2] 107% | [3] 99.1% | [4] 101% | [5] 107% | [6] 99.9% | [7] 122% | [8] 110%
